We go through 38 molecules from PubChem BioAssay (EPA / NIEHS).

“And” between values parts separate entries of the source, which are not always exact repeats. Identical values can stand only once. Some compounds were tested as several samples or in several runs, with calls that do not always agree. The source made the active and inactive calls. Rule for the calls: active = hit-call score of the fitted dose curve at least 0.9, where 1 is the maximum; inactive = score below 0.9.

Read-out in this assay: Matrix Metallopeptidase 9 (MMP9), MMP9 (gene 4318)
Kind of assay: BSK_KF3CT_MMP9: BioMAP Diversity Plus: KF3CT Assay for Matrix Metallopeptidase 9 (MMP9) Biomarker Activity (AID 2283074). To be noted: primary human keratinocytes with fibroblasts; actives raise or lower the signal. On the procedure:
BSK_KF3CT is a cell-based, multiplexed-readout assay that uses keratinocytes and foreskin fibroblasts, a human skin primary cell co-culture, with measurements taken at 24 hours after chemical dosing in a 96-well plate.BSK_KF3CT_MMP9 is an assay component measured in the BSK_KF3CT assay. It measures MMP-9 antibody related to regulation of gene expression using ELISA technology.Data from the assay component BSK_KF3CT_MMP9 was analyzed into 1 assay endpoint. This assay endpoint, BSK_KF3CT_MMP9, was analyzed with bidirectional fitting relative to DMSO as the negative control and baseline of activity. Using a type of binding reporter, gain or loss-of-signal activity can be used to understand changes in the signaling as they relate to the gene MMP9. Furthermore, this assay endpoint can be referred to as a primary readout, because this assay has produced multiple assay endpoints where this one serves a signaling function. To generalize the intended target to other relatable targets, this assay endpoint is annotated to the protease intended target family, where the subfamily is matrix metalloproteinase.
The levels of cell surface (or secreted, indicated by the prefix "s") biomarker endpoints were measured by ELISA. Overt cytotoxicity to cells in confluent adherent cultures (all systems other than the BT system) was assessed by measuring total protein levels using sulforhodamine B (SRB) staining in parallel cultures at the time of biomarker measurements, indicated as SRB endpoints. For proliferation assays for adherent cell types, individual cell types are cultured at sub-confluence and relative cell numbers quantified by SRB staining at time points optimized for each system (48 h: 3C and CASM3C systems; 72 h: BT and HDF3CGF systems; 96 h: SAg system). SRB was performed by staining cells with 0.1% SRB after fixation with 10% TCA and reading wells at 560 nm.Viability and proliferation of PBMC (T cells) was quantified by Alamar Blue reduction for the SAg and BT systems. For PBMC viability (referred to as PBMC Cytotoxicity within the assay endpoint names), cells were plated (75,000/well in a 96-well plate) and then chemical samples added for 1 h before addition of activators, SEB and TSST-1 (20 ng/mL final concentration each). Cells were incubated for 90 h. Then, Alamar Blue (20 uL/well) (Invitrogen, Cat DAL1100) was added for 6 h, and the plates were read with a fluorescence microplate reader at 546/580 nm (excitation/emission). For PBMC proliferation, cells were plated and activated as above but incubated for only 16 h prior to addition of Alamar Blue. Plates were read after 6 h.
Turning to `O=C(CC(=O)C(F)(F)C(F)(F)F)C(F)(F)F`, the result was inactive.

`C=C(C)C(=O)OCC(F)(F)C(F)(F)C(F)(F)F`: the result was inactive.

In the case of `C=C(C)C(=O)OCCC(F)(F)C(F)(F)C(F)(F)C(F)(F)C(F)(C(F)(F)F)C(F)(F)F`, the outcome was inactive.

On to `CC(CCl)OP(=O)(OC(C)CCl)OC(C)CCl` (stereo not given), for which the outcome was inactive.

As to `FC(F)(F)C(F)(F)C(F)(F)C(F)(F)C(F)(F)C(F)(F)C(F)(F)C(F)(F)CCS`, the result was inactive.

As for `C=C(C)C(=O)OCC(F)(F)C(F)(F)C(F)(F)C(F)(F)C(F)(F)C(F)(F)C(F)(F)F`, the outcome was inactive.

Turning to `CCCCCCOC(=O)c1ccccc1O`, the result was inactive.

As for `CCCCCCCCC(F)(F)C(F)(F)C(F)(F)C(F)(F)C(F)(F)C(F)(F)F`, the result was inactive.

Regarding `O=S(=O)(O)C(F)(F)C(F)(F)C(F)(F)C(F)(F)C(F)(F)C(F)(F)C(F)(F)F`, the outcome was inactive.

As for `O=C(O)C(F)(F)C(F)(F)C(F)(F)C(F)(F)C(F)(F)C(F)(F)C(F)(F)C(F)(F)C(F)(F)C(F)(F)C(F)(F)C(F)(F)C(F)(F)F`, the result was inactive.

Consider `FC(F)(Br)C(F)(F)C(F)(F)C(F)(F)C(F)(F)C(F)(F)Br`, for which the outcome was inactive.

With `O=C(O)C(F)(F)C(F)(F)C(F)(F)C(F)(F)C(F)(F)C(F)(F)C(F)(F)C(F)(F)Cl`, the AC50 is 37.5 µM (active) and 40.3 µM (active).

Regarding `C=CC(=O)OCC(F)(F)C(F)(F)C(F)(F)C(F)(F)COC(=O)C=C`, the AC50 is 30.9 µM (active) and 21.6 µM (active).

On to `Nc1ccc([N+](=O)[O-])cc1O`, for which the result was inactive.

Turning to `O[Si](c1ccccc1)(c1ccccc1)c1ccccc1`, the AC50 is 6.74 µM (active).

For the molecule `FC(F)(F)C(F)(F)C(F)(F)C(F)(F)C(F)(F)C(F)(F)C(F)(F)I`, the outcome was inactive and the AC50 is 0.244 µM (active).

As to `CCCCC(CC)COP(=O)(O)OCC(CC)CCCC` (stereo not given), the AC50 was 29.5 µM (active) and 36.8 µM (active).

Turning to `FC1CC(F)(F)C(F)(F)C1(F)F` (stereo not given), the result was inactive.

Take `C=CC(=O)OCC(F)(F)C(F)(F)C(F)(F)C(F)(F)C(F)(F)C(F)(F)C(F)(F)F`: the result was inactive.

As to `OCC(F)(F)C(F)(F)C(F)(F)F`, the outcome was inactive.

Turning to `FC(F)(I)C(F)(F)C(F)(F)C(F)(F)I`, the half-maximal activity concentration (AC50) was 52 µM (active) and 51.2 µM (active) and 45.8 µM (active).

Turning to `C=CC/C=C/C/C=C/C/C=C/C`, the outcome was inactive.

Take `OCCCC(F)(F)C(F)(F)C(F)(F)F`: the outcome was inactive.

In the case of `FC(F)(F)C(F)(F)CNCC(F)(F)C(F)(F)F`, the outcome was inactive.

For `CC(C)(C)C(=O)CC(=O)C(F)(F)C(F)(F)C(F)(F)F`, the result was inactive.

For `O=P(O)(O)OCCC(F)(F)C(F)(F)C(F)(F)C(F)(F)C(F)(F)C(F)(F)F`, the outcome was inactive.

Consider `CCCCCCCOC(=O)c1ccccc1C(=O)OCCCCCCC`, for which the result was inactive.

As to `CCO[Si](CCC(F)(F)C(F)(F)C(F)(F)C(F)(F)C(F)(F)C(F)(F)F)(OCC)OCC`, the outcome was inactive.

On to `O=S(=O)(OCCOC(F)(F)F)C(F)(F)F`, for which the outcome was inactive.

Consider `O=C(O)C(F)(F)C(F)(F)OC(F)(F)F`, for which the outcome was inactive.

`O=C(O)C=C(C(F)(F)F)C(F)(F)F`: the AC50 was 8.2 µM (active) and the outcome was inactive.

For the molecule `COC(=O)CCC(F)(F)C(F)(F)C(F)(F)C(F)(F)F`, the outcome was inactive.

Take `CO[Si](OC)(c1ccccc1)c1ccccc1`: the AC50 was 31.3 µM (active).

In the case of `CCCCCCCCCCCCCCCC[N+](C)(C)Cc1ccccc1`, the AC50 was 1.76 µM (active).

`CCCCCCC(C)OC(=O)CCCCC(=O)OC(C)CCCCCC` (stereo not given): the outcome was inactive.

Regarding `N=C(N)C(F)(F)C(F)(F)C(F)(F)C(F)(F)C(F)(F)C(F)(F)C(F)(F)F`, the outcome was inactive.

With `FC(F)(F)C(F)(F)C(F)(F)C(F)(F)C(F)(F)CCI`, the outcome was inactive.

In the case of `OCC(F)(F)C(F)(F)C(F)(F)C(F)(F)C(F)(F)C(F)(F)F`, the result was inactive.
